Measured values from PubChem BioAssay AID1159580 (chemical genetic matrix, 2015).
Where “and” joins values, the source holds several entries; their conditions need not be identical. Equal entries are not always repeated. The campaign covered roughly 5,500 compounds. About 2,000 (36%) were called active. Roughly 18% stayed inconclusive and do not appear here. Cut-off read from the data, not from the text of the source: active = normalized growth mostly below about 0.91 (no sharp cut-off); inconclusive = no clear call, values can overlap the other calls; inactive = mostly above about 0.92. The list shows a part of the results.

Assay: chemical genetic growth profiling, strain panel (AID 1159580);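 note: tested at 20 µM; growth read once vehicle control cultures reached saturation at 30 °C; 1 = growth at the plate median or of vehicle wells; lower values mean less growth of the strain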
Settings: S. cerevisiae deletion strains, growth OD

Measured: normalized growth

NC(N)=NCCN1CCCCCCC1
inactive: locus YAL013W, strain DEP1, hits give low values 1 | locus YAL021C, strain ccr4, hits give low values 1.02 | locus YAL026C, strain drs2, hits give low values 1.02 | locus YAL030W, strain snc1, hits give low values 1.03 | locus YBL061C, strain skt5, hits give low values 1.03 | locus YBR009C, strain hhf1, hits give low values 1.03 | locus YBR021W, strain FUR4, hits give low values 1.01 | locus YBR023C, strain chs3, hits give low values 1.03 | locus YBR171W, strain sec66, hits give low values 1.06 | locus YBR229C, strain ROT2, hits give low values 1 | locus YBR231C, strain swc5, hits give low values 0.999 | locus YBR279W, strain paf1, hits give low values 1.02 | locus YCL011C, strain gbp2, hits give low values 1.04 | locus YCL016C, strain dcc1, hits give low values 1.02 | locus YCL029C, strain bik1, hits give low values 1.01 | locus YCL061C, strain MRC1, hits give low values 1.03 | locus YCL069W, strain vba3, hits give low values 1.03 | locus YCR088W, strain abp1, hits give low values 1.03 | locus YDL005C, strain med2, hits give low values 1.04 | locus YDL035C, strain GPR1, hits give low values 1.01 | locus YDL040C, strain nat1, hits give low values 1.02 | locus YDL074C, strain BRE1, hits give low values 1.01 | locus YDL101C, strain DUN1, hits give low values 1 | locus YDL185W, strain tfp1, hits give low values 1.01 | locus YDL192W, strain arf1, hits give low values 1.03 | locus YDR001C, strain nth1, hits give low values 1.02 | locus YDR069C, strain doa4, hits give low values 1.02 | locus YDR101C, strain arx1, hits give low values 1.01 | locus YDR137W, strain rgp1, hits give low values 1.04 | locus YDR159W, strain sac3, hits give low values 1.05 | locus YDR162C, strain NBP2, hits give low values 1 | locus YDR195W, strain ref2 1.01 | locus YDR297W, strain sur2, hits give low values 1.03 | locus YDR318W, strain mcm21, hits give low values 1.02 | locus YDR334W, strain swr1, hits give low values 1.03 | locus YDR335W, strain msn5, hits give low values 1.03 | locus YDR388W, hits give low values 1.02 | locus YDR392W, strain spt3, hits give low values 0.986 | locus YDR502C, strain sam2, hits give low values 1.01 | locus YEL003W, strain gim4, hits give low values 1.02 | locus YEL037C, strain rad23, hits give low values 1.03 | locus YEL061C, strain CIN8 (second series), hits give low values 1.02 | locus YEL061C, strain CIN8, hits give low values 1.01 | locus YER015W, strain faa2, hits give low values 1.03 | locus YER016W, strain bim1, hits give low values 1.02 | locus YER110C, hits give low values 1.03 | locus YER111C, strain swi4, hits give low values 1.03 | locus YER155C, strain BEM2 (second series), hits give low values 1 | locus YER155C, strain BEM2, hits give low values 0.998 | locus YER167W, strain BCK2, hits give low values 1 | locus YFR010W, strain ubp6, hits give low values 1.03 | locus YGL078C, strain dbp3, hits give low values 1.04 | locus YGL086W, strain mad1, hits give low values 1 | locus YGL167C, strain pmr1, hits give low values 1.05 | locus YGL173C, strain kem1, hits give low values 1.03 | locus YGL227W, strain vid30, hits give low values 1.03 | locus YGL240W, strain doc1, hits give low values 1.02 | locus YGL248W, strain PDE1, hits give low values 1.01 | locus YGL253W, strain hxk2, hits give low values 1.02 | locus YGR078C, strain PAC10, hits give low values 1 | locus YGR135W, strain pre9, hits give low values 1.02 | locus YGR252W, strain gcn5, hits give low values 0.994 | locus YHR013C, strain ard1, hits give low values 1.05 | locus YHR027C, strain rpn1, hits give low values 1.03 | locus YHR030C, strain SLT2, hits give low values 1.01 and 0.977 | locus YHR079C, strain IRE1 (second series), hits give low values 1.02 | locus YHR079C, strain IRE1, hits give low values 0.983 | locus YHR094C, strain hxt1, hits give low values 1.02 | locus YHR129C, strain ARP1, hits give low values 1 | locus YHR142W, strain chs7, hits give low values 1.05 | locus YHR200W, strain rpn10, hits give low values 1.03 | locus YIL066C, strain RNR3, hits give low values 1.01 | locus YIL073C, strain SPO22, hits give low values 1.04 | locus YIL125W, strain kgd1, hits give low values 1.02 | locus YIR030C, strain dcg1, hits give low values 1.02 | locus YJL092W, strain hpr5, hits give low values 1.03 | locus YJL095W, strain BCK1 (second series), hits give low values 1.02 | locus YJL095W, strain BCK1, hits give low values 1.01 and 0.982 | locus YJL115W, strain asf1, hits give low values 1.03 | locus YJL129C, strain trk1, hits give low values 1.06 | locus YJL134W, strain LCB3, hits give low values 1 | locus YJL154C, strain vps35, hits give low values 1.01 | locus YJL164C, strain tpk1, hits give low values 1.04 | locus YJL166W, strain qcr8, hits give low values 1.04 | locus YJL168C, strain set2, hits give low values 1.03 | locus YJL187C, strain SWE1 (second series), hits give low values 1.01 | locus YJL187C, strain SWE1, hits give low values 1.04 | locus YJR043C, strain POL32, hits give low values 1 | locus YJR066W, strain TOR1, hits give low values 0.932 | locus YKL009W, strain mrt4, hits give low values 1.02 | locus YKL068W, hits give low values 1.01 | locus YKL085W, strain MDH1 (second series), hits give low values 1.01 | locus YKL085W, strain MDH1, hits give low values 1.01 | locus YKL160W, strain elf1, hits give low values 1.04 | locus YKR001C, strain vps1, hits give low values 1.03 | locus YKR026C, strain gcn3, hits give low values 1.03 | locus YKR091W, strain srl3, hits give low values 1.02 | locus YLL001W, strain dnm1, hits give low values 1.02 | locus YLL026W, hits give low values 1.03 | locus YLL041C, strain sdh2, hits give low values 1.02 | locus YLR027C, strain aat2, hits give low values 1.02 | locus YLR039C, strain RIC1, hits give low values 1 | locus YLR058C, strain SHM2, hits give low values 1.01 | locus YLR102C, strain apc9, hits give low values 1.02 | locus YLR113W, strain HOG1, hits give low values 0.985 | locus YLR221C, strain rsa3, hits give low values 1.05 | locus YLR258W, strain gsy2, hits give low values 1.03 | locus YLR262C, strain YPT6, hits give low values 1.03 | locus YLR268W, strain sec22, hits give low values 1.02 | locus YLR320W, strain mms22, hits give low values 1.05 | locus YLR330W, strain CHS5, hits give low values 1.01 | locus YLR342W, strain FKS1 (second series), hits give low values 1.02 | locus YLR342W, strain FKS1, hits give low values 1.06 | locus YLR357W, strain rsc2, hits give low values 1.03 | locus YLR370C, strain arc18, hits give low values 1.03 | locus YLR371W, strain rom2, hits give low values 1.02 | locus YLR384C, strain iki3, hits give low values 1.03 | locus YLR418C, strain cdc73, hits give low values 1.03 | locus YML016C, strain PPZ1, hits give low values 1.01 | locus YML032C, strain rad52, hits give low values 1.02 | locus YML120C, strain ndi1, hits give low values 1.04 | locus YML124C, strain tub3, hits give low values 1.03 | locus YMR058W, strain fet3, hits give low values 1.02 | locus YMR078C, strain ctf18, hits give low values 1.02 | locus YMR125W, strain sto1, hits give low values 1.03 | locus YMR129W, hits give low values 1.02 | locus YMR205C, strain PFK2, hits give low values 1.05 | locus YMR223W, strain ubp8, hits give low values 1.02 | locus YMR231W, strain pep5, hits give low values 1.04 | locus YMR307W, strain GAS1, hits give low values 0.992 | locus YNL067W, strain RPL9B, hits give low values 1 | locus YNL071W, strain lat1, hits give low values 1.03 | locus YNL128W, strain TEP1, hits give low values 1.02 | locus YNL183C, strain NPR1, hits give low values 0.959 | locus YNL233W, strain BNI4, hits give low values 1.01 | locus YNL248C, strain rpa49, hits give low values 1.04 | locus YNL250W, strain rad50, hits give low values 1.01 | locus YNL271C, strain bni1, hits give low values 1.02 | locus YNL298W, strain CLA4, hits give low values 1.03 | locus YNL307C, strain MCK1, hits give low values 1.02 | locus YNL322C, strain KRE1 (second series), hits give low values 1.05 | locus YNL322C, strain KRE1, hits give low values 1 | locus YNR049C, strain mso1, hits give low values 1.03 | locus YNR052C, strain pop2, hits give low values 1.01 | locus YOL012C, strain htz1 0.825 | locus YOL147C, strain pex11, hits give low values 1.02 | locus YOR001W, strain rrp6, hits give low values 0.997 | locus YOR061W, strain CKA2, hits give low values 1.01 | locus YOR069W, strain VPS5, hits give low values 1 | locus YOR070C, strain gyp1, hits give low values 1.05 | locus YOR080W, strain dia2, hits give low values 1.03 | locus YOR083W, strain WHI5, hits give low values 1.03 | locus YOR106W, strain vam3, hits give low values 1.05 | locus YOR136W, strain idh2, hits give low values 1.02 | locus YOR144C, strain elg1, hits give low values 1.02 | locus YOR184W, strain ser1, hits give low values 1.03 | locus YOR231W, strain MKK1, hits give low values 0.993 | locus YOR265W, strain rbl2, hits give low values 1.05 | locus YOR270C, strain vph1, hits give low values 1.07 | locus YOR290C, strain snf2, hits give low values 0.981 | locus YOR316C, strain cot1, hits give low values 1.02 | locus YPL051W, strain arl3, hits give low values 1.02 | locus YPL055C, strain LGE1, hits give low values 1.01 | locus YPL078C, strain atp4, hits give low values 1.03 | locus YPL106C, strain sse1, hits give low values 1.02 | locus YPL240C, strain hsp82, hits give low values 1.04 | locus YPL256C, strain CLN2, hits give low values 0.977 | locus YPR119W, strain clb2, hits give low values 1.03 | locus YPR141C, strain kar3, hits give low values 1.02 | locus YPR163C, strain tif3, hits give low values 1.03 | locus YPR167C, strain met16, hits give low values 1.02 | strain wtn01, hits give low values 1.03
active: locus YLR262C, strain YPT6 (second series), hits give low values 1.25 [resistant] | locus YNL209W, strain ssb2, hits give low values 0.87
